In the library only some 2.1% were active in any assay of this set; here they are far more common.
FUS yeast rescue: FUS proteinopathy suppression in yeast | S. cerevisiae FUS-expressing, growth rescue, OD600, 24 h | Potency, µM (doses to about 76.6 µM), actives largely listed as activators | AID 1347120 | 390,000 tested, 0.24% active; further: nearly all actives have a fitted effect of over 55% in size
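Yeast expressing FUS under galactose induction, OD 0.005 in 2% galactose medium; compounds in a dilution series, 24 h at 30C. Growth rescue by absorbance at 600 nm; CP55940 positive control, DMSO negative.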
aSyn yeast inh: inhibitors of alpha-synuclein toxicity in yeast; Yeast expressing alpha-synuclein, growth rescue, BacTiter-Glo, 24 h; Potency, µM (titrated, usually from 46.1 µM), usual class: activators; 370,000 tested, 0.14% active; AID 652106; further: nearly all actives have a fitted effect of over 65% in size
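Readout is rescue of growth in alpha-synuclein-expressing yeast, so inhibitors of toxicity appear as activators. Growth after 24 hr at 30 deg C in galactose medium is quantified by luminescence.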
Abeta yeast res: restores growth of yeast expressing A-beta42 peptide. 410,000 tested, 0.063% active. yeast expressing A-beta42, growth rescue, OD600, 48 h; response scale: 0% DMSO, 100% iron-clioquinol control. Potency, µM (doses to about 46.1 µM), usual class: activators; further: nearly all actives have a fitted effect of over 55% in size
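Yeast A-beta toxicity model in growth medium with pinned compounds, 48 h at 30 C; growth read as absorbance at 600 nm. Normalized to FeCl3/clioquinol equimolar mix (positive) and DMSO (negative).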
TDP-43 yeast inh: rescues yeast growth from TDP-43 toxicity. TDP-43 expressing yeast growth rescue, BacTiter-Glo, 24 h. Potency, µM (highest dose often 46.1 µM), usual class: activators. 410,000 tested, 1.8% active. AID 652104; further: nearly all actives have a fitted effect of over 50% in size
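Yeast cells expressing TDP-43 under galactose induction are exposed to compounds for 24 hr at 30 deg C. BacTiter-Glo luminescence measures growth, so protective compounds score as activators.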
Large screens that a line does not name were inactive. The call rests on the fitted dose curve; in most records, active means well fitted curve in the direction sought with a large enough effect; inconclusive means small, poorly fitted or top-dose-only effect, or another doubt; inactive means no such curve, though single readings can be large; an effect the other way counts as inactive or inconclusive.

C[N+]1=C2N[C@@H](c3ccccc3)CC(=O)N2/C(=C\c2ccccc2)[C@@H]1Cc1ccccc1	none (no result: aSyn yeast inh, Abeta yeast res, TDP-43 yeast inh)
O=C(Nc1cccc2c1[nH]c1ccccc12)C(F)(F)F	TDP-43 yeast inh 14µM
CC[C@@H]1C(c2ccccc2)=NN(c2ccc(Br)cc2)[C@H]1C(=O)N1CCOC1=O	aSyn yeast inh inconclusive, TDP-43 yeast inh inconclusive
CC(=O)n1c(=O)c2ccccc2c(=O)n1-c1ccccc1	TDP-43 yeast inh 3.2µM
Cc1nc(-c2cccnc2)sc1C(=O)Nc1cccc(C(F)(F)F)c1	TDP-43 yeast inh 13µM
CC1(C(=O)NS(=O)(=O)C2CC2)CCN(C(=O)C2(c3ccc(Cl)cc3)CCCC2)C1 (stereo not given)	none
O=C(COC(=O)Cc1c[nH]c2ccccc12)Nc1cc(S(=O)(=O)N2CCOCC2)ccc1Cl	FUS yeast rescue 35µM
COc1cc(OC)cc(-c2sc3ccc(OC)cc3c2C#CC(C)(C)O)c1	FUS yeast rescue inconclusive, TDP-43 yeast inh 11µM
CC(=O)NC(c1cccc(F)c1)c1nc(-c2cccc(C(C)C)c2)cs1 (stereo not given)	FUS yeast rescue inconclusive, aSyn yeast inh inconclusive, TDP-43 yeast inh 25µM
CCc1ccc(NC(=O)c2cc(S(=O)(=O)NC3CCCC3)ccc2F)cc1	TDP-43 yeast inh 20µM (no result: aSyn yeast inh)
CN(Cc1ccccc1)C(=O)OCc1cn(Cc2cc(F)ccc2F)nn1	none (no result: aSyn yeast inh, Abeta yeast res, TDP-43 yeast inh)
CCCCCCCCN1C(=O)[C@H](CC(=O)N2CCCCC2)C[C@@]2(C(=O)OC)CC(C)(C)CC=C12	FUS yeast rescue inconclusive
Cc1ccccc1C(=O)Nc1ccccc1C(=O)NCc1ccccc1	TDP-43 yeast inh 11µM
Cc1ccc(C)c(N2CCN(C(=O)Cn3ncc4ccsc4c3=O)CC2)c1	FUS yeast rescue inconclusive, aSyn yeast inh 16µM
C[C@H]1[C@H](c2ccccc2)C[C@@H](C(=O)O)C1(C)C	TDP-43 yeast inh 14.1µM
CN(C(=O)C1CCCN(c2ncnc3c2nc2n3CCCCC2)C1)c1cccc(Cl)c1 (stereo not given)	TDP-43 yeast inh 16µM
COC(=O)[C@@]12CCCCN1[C@H](c1ccc(-c3ccc(F)cc3)cc1)[C@@H]1C(=O)N(C)C(=O)[C@@H]12	TDP-43 yeast inh 13µM
Cn1c(-c2ccccc2)cc2c3no[n+]([O-])c3ccc21	TDP-43 yeast inh 3.5µM
CCc1cccc(Nc2c3c(nc4ncnn24)CCC3)c1	TDP-43 yeast inh 17.8µM
O=C(Nc1ccccc1C(=O)Nc1ccc(Br)cn1)c1ccccc1Cl	TDP-43 yeast inh 20µM
CC(=O)Nc1sc2c(c1-c1nc3ccccc3s1)CCCN(C(C)C)C2	none (no result: aSyn yeast inh, Abeta yeast res, TDP-43 yeast inh)
COc1ccc(-n2c(C)nc3c(cnn3-c3ccc(C)c(C)c3)c2=O)cc1Cl	none (no result: aSyn yeast inh)
CCCCCCC1CC(CCc2nc(=S)[nH][nH]2)C(=O)O1 (stereo not given)	none
COc1cccc(CNC2CCC23CCC(C)CC3)c1 (stereo not given)	none (no result: aSyn yeast inh, Abeta yeast res, TDP-43 yeast inh)
COc1ccc(-c2noc(-c3cccc(OC)c3OC)n2)cc1	none (no result: aSyn yeast inh)
O=C(Nc1nc2c(s1)CCCC2)c1ccc(Br)o1	none
CC(Sc1nnc(NC2CCCCC2)s1)C(=O)Nc1ccc2c(c1)C(=O)c1ccccc1C2=O (stereo not given)	FUS yeast rescue inconclusive, TDP-43 yeast inh 35.5µM
COc1ccc(Br)c(C(=O)OCC(=O)NC(=O)NC2CCCC2)c1	aSyn yeast inh inconclusive, TDP-43 yeast inh 17.8µM
Cc1nc2ccc(NC(=O)c3cccc(C(F)(F)F)c3)cc2o1	TDP-43 yeast inh 11µM
O=C(CSc1nc2c([nH]c3ccccc32)c(=O)n1-c1ccccc1)N1CCCC1	none (no result: aSyn yeast inh)
O=C(Nc1ccc(Cl)cc1)OCc1ccccn1	none
Cc1cccc(-c2nc3scc(CCNC(=O)c4ccccc4Cl)n3n2)c1	none (no result: aSyn yeast inh)
Cc1ccc(NC(=O)c2cc(-c3ccc(C)o3)nc3ccccc23)cc1	FUS yeast rescue inconclusive, TDP-43 yeast inh inconclusive
Cc1ccc(C)c(S(=O)(=O)NCCc2csc(-c3ccc(Cl)cc3)n2)c1	TDP-43 yeast inh 22µM (no result: aSyn yeast inh)
CC12CCC(O)CC1=CCC1C2CCC2(C)C3=NN=CC3CC12 (stereo not given)	aSyn yeast inh inconclusive, TDP-43 yeast inh 16µM
COc1ccc(-c2nc3ccc(Cl)cn3c2Cc2cccc(Cl)c2)cc1OC	TDP-43 yeast inh 35µM
N#CCCCSc1nnnn1-c1cccc(Cl)c1	TDP-43 yeast inh 22µM
O=C(Nc1ccc(F)c(Cl)c1)c1cc(C2CCCCN2C(=O)c2cccs2)on1 (stereo not given)	FUS yeast rescue inconclusive
CC(=O)OC12CCCN(C1)/C(=C/c1cccc(N(C)C)c1)C2 (stereo not given)	none (no result: aSyn yeast inh, Abeta yeast res, TDP-43 yeast inh)
COc1cc2c(NC3CCN(C)CC3)nc(N3CCCN(C)CC3)nc2cc1OCCCCCN(C)C	none (no result: FUS yeast rescue, Abeta yeast res, TDP-43 yeast inh)
C=CCn1c(C)cc(C(=O)CSc2nnc(NC(C)C)s2)c1C	none
CCN(CC)C(=O)CC[C@H]1CC[C@]2(CCCN(C(=O)C(C)(C)C)C2)O1	none (no result: aSyn yeast inh, Abeta yeast res, TDP-43 yeast inh)
COc1cc2ccccc2cc1C(=O)N1CCN(c2nc3c(F)cccc3s2)CC1	TDP-43 yeast inh 11µM (no result: aSyn yeast inh)
Oc1ccc(N=Nc2ccccc2)cc1	TDP-43 yeast inh 18µM
CSCCCNC(=O)c1oc(=O)c2ccccc2c1-c1ccc(C)cc1	none (no result: aSyn yeast inh, Abeta yeast res, TDP-43 yeast inh)
Cc1ccccc1N1CC(c2nc3ccccc3n2Cc2ccc(Br)cc2)CC1=O (stereo not given)	FUS yeast rescue inconclusive, TDP-43 yeast inh inconclusive (no result: aSyn yeast inh)
CN(C)CC(=O)N[C@H]1C[C@@H]2O[C@@H](CO)CC[C@@H]2O[C@@H]1CCc1ccc(C2=CCCCC2)cc1	none (no result: aSyn yeast inh, Abeta yeast res, TDP-43 yeast inh)
Cc1ccc(-c2cc(C(=O)N/N=C/c3cccnc3)c3ccccc3n2)cc1C	FUS yeast rescue inconclusive, TDP-43 yeast inh 22µM
Cc1ccc(S(=O)(=O)N2CCN(c3nc(-c4cccs4)nc4cccnc34)CC2)cc1	none (no result: FUS yeast rescue, Abeta yeast res, TDP-43 yeast inh)
COc1ccccc1Cc1c(-c2ccc(F)cc2)nc2c(C)cc(Br)cn12	TDP-43 yeast inh inconclusive
COC(=O)[C@]12C[C@H](CC(=O)NCc3cccc(C(F)(F)F)c3)C(=O)N(Cc3ccco3)C1=C[C@H](C1CCCC1)O[C@@H]2C	FUS yeast rescue 4.5µM (no result: aSyn yeast inh, Abeta yeast res, TDP-43 yeast inh)
CCc1ccc(NC(=O)CSc2nccn2-c2ccc(OC)cc2)cc1	FUS yeast rescue inconclusive, TDP-43 yeast inh inconclusive (no result: aSyn yeast inh)
COc1ccc(-c2cccc(NS(=O)(=O)c3cc(C)c(Cl)cc3C)c2)nn1	FUS yeast rescue inconclusive, TDP-43 yeast inh 18µM (no result: aSyn yeast inh)
CCNC(=O)C(=O)N/N=C/c1cc([N+](=O)[O-])ccc1O	aSyn yeast inh inconclusive, TDP-43 yeast inh 20µM
CCn1c(-c2ccccc2)c(C(=O)CCl)c2ccccc21	aSyn yeast inh 11µM
CCOC(=O)c1c(Nc2ccc(O)cc2)nnc(-c2ccccc2)c1-c1ccccc1	none
O=C(OCC(=O)N1CCCc2ccccc21)c1ccccc1[N+](=O)[O-]	TDP-43 yeast inh 35.5µM (no result: FUS yeast rescue)

Screens (PubChem BioAssay)
